Assay in all cases: DAPPL (digital affinity profiling via proximity ligation, sequencing); 10 mM Tris-HCl pH 7.5, 50 mM NaCl, 1 mM DTT, 4% glycerol, room temperature, 30 min; GST-TFs on glutathione beads, 16-mer random dsDNA library, 0.1% formaldehyde crosslink after washing; high values mean tight binding
The target of one test is T1, FLI1 (Homo sapiens, UniProt Q01543 1-452).
T1 sequence: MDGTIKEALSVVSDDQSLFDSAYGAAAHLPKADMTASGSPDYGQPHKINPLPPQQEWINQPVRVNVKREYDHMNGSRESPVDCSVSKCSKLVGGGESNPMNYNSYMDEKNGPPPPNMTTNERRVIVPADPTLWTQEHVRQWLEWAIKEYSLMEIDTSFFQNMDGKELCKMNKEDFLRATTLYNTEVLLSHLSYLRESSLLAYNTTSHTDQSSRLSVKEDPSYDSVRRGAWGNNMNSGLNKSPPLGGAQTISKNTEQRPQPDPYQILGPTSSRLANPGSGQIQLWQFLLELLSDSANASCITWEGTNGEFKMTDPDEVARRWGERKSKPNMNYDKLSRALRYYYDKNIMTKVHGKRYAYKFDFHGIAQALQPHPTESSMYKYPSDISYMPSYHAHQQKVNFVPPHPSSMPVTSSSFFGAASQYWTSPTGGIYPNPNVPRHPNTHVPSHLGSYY
To be noted: protein: recombinant; tags: N-terminal GST; dsDNA, one strand shown. The method in brief: (§1)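 Binding signal is each hexamer's read frequency for a factor divided by its frequency in the tag-only sample. The factors were GST-fused human transcription factors from yeast, captured on glutathione beads, DNA-barcoded and pooled with that sample. Pools were incubated with 200 nmole of a random double-stranded 16-mer DNA library in Tris/NaCl/DTT/glycerol buffer at room temperature for 30 min, then washed, crosslinked with 0.1% formaldehyde, proximity-ligated with BsaI/T4 ligase (1 h, 37 °C), PCR-amplified and sequenced on an Illumina NextSeq500.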

For the next test, the target named is T2, ELK1 (Homo sapiens, UniProt P19419 1-428).
T2 sequence: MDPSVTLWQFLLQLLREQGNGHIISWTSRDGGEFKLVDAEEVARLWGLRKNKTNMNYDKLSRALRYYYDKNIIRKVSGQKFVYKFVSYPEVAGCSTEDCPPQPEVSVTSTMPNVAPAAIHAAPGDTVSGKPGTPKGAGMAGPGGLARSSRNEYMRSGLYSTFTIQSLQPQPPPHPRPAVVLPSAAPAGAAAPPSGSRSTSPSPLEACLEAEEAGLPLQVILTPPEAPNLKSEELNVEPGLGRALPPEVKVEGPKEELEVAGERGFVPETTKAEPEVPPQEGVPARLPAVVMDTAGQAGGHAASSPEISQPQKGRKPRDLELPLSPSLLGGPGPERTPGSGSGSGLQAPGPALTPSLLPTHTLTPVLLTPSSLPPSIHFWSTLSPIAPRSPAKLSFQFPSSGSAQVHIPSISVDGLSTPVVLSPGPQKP
To be noted: protein: recombinant; tags: N-terminal GST; dsDNA, one strand shown. The method in brief: as §1

A further test has as its target T3, GABPA (Homo sapiens, UniProt Q06546 1-454).
T3 sequence: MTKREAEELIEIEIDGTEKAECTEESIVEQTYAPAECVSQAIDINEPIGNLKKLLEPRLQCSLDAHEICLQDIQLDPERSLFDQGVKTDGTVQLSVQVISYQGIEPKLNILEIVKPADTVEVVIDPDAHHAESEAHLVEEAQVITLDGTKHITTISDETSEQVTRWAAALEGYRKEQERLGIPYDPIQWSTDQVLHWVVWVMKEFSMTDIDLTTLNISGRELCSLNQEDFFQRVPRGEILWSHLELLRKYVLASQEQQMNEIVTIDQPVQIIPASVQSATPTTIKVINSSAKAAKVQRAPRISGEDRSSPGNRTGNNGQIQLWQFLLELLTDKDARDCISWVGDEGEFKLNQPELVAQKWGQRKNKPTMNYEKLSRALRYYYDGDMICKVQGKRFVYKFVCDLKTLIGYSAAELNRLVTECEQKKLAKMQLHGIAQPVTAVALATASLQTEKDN
To be noted: protein: recombinant; tags: N-terminal GST; dsDNA, one strand shown. An outline of the steps: as §1

A further test deals with T4, ERG (Homo sapiens, UniProt P11308 1-479).
T4 sequence: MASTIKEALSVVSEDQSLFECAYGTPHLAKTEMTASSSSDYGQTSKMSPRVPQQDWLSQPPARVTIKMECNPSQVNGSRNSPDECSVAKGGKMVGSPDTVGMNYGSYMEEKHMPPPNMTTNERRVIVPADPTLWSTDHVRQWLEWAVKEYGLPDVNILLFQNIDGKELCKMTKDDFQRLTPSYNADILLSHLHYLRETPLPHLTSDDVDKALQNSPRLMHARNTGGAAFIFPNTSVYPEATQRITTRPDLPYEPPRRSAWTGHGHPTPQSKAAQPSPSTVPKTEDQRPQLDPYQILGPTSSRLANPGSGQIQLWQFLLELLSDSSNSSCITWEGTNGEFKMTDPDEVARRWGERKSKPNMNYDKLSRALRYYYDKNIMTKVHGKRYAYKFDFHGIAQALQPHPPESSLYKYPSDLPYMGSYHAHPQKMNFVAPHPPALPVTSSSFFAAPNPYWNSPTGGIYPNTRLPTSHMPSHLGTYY
To be noted: protein: recombinant; tags: N-terminal GST; dsDNA, one strand shown. The method in brief:
as §1

Another test has as its target ELF1 (Homo sapiens, UniProt P32519 1-619). To be noted: protein: recombinant; tags: N-terminal GST; dsDNA, one strand shown. An outline of the steps: as §1
A further test concerns the target T5, EHF (Homo sapiens, UniProt Q9NZC4 1-300).
T5 sequence: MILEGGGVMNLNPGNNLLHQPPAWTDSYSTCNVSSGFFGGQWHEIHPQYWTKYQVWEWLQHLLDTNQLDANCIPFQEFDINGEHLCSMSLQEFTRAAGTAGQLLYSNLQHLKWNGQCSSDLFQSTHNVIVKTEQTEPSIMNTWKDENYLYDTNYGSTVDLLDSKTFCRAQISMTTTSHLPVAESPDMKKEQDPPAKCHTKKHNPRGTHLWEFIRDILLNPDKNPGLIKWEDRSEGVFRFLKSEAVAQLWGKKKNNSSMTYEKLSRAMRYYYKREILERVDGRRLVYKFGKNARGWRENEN
To be noted: protein: recombinant; tags: N-terminal GST; dsDNA, one strand shown. The method in brief: as §1

For a further test, the target named is SPI1 (Homo sapiens, UniProt P17947 1-270). To be noted: protein: recombinant; tags: N-terminal GST; dsDNA, one strand shown. The method in brief: as §1
The target of a further test is SPIB (Homo sapiens, UniProt Q01892 1-262). To be noted: protein: recombinant; tags: N-terminal GST; dsDNA, one strand shown. The method in brief:
as §1

A further test concerns the target T6, ELK3 (Homo sapiens, UniProt P41970 1-407).
T6 sequence: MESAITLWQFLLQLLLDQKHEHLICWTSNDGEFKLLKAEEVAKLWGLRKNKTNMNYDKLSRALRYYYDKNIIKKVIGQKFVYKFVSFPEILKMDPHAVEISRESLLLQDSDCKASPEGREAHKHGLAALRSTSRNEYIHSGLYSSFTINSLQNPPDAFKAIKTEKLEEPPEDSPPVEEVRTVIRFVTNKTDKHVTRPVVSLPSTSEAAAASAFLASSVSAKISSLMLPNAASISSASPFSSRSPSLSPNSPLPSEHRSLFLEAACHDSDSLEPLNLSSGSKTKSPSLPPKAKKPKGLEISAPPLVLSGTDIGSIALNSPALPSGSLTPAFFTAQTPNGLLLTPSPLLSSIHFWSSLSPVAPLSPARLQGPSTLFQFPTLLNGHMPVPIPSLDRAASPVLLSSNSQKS
To be noted: protein: recombinant; tags: N-terminal GST; dsDNA, one strand shown. An outline of the steps: as §1

A further test concerns the target T7, FEV (Homo sapiens, UniProt Q99581 1-238).
T7 sequence: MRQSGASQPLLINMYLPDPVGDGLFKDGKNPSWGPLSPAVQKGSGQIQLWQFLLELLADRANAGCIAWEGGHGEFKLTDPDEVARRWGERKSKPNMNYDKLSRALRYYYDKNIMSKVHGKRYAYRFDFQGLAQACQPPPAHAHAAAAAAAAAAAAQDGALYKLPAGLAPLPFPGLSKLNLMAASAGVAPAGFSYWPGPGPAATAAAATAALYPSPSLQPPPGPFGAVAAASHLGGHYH
To be noted: protein: recombinant; tags: N-terminal GST; dsDNA, one strand shown. The method in brief:
as §1

Another test deals with ETV5 (Homo sapiens, UniProt P41161 1-510). To be noted: protein: recombinant; tags: N-terminal GST; dsDNA, one strand shown. An outline of the steps:
as §1

Another test deals with HSF1 (Homo sapiens, UniProt Q00613 1-529). To be noted: protein: recombinant; tags: N-terminal GST; chain copies: 3; dsDNA, one strand shown. The method in brief: as §1
Chain of HSF1 (Q00613 whole entry): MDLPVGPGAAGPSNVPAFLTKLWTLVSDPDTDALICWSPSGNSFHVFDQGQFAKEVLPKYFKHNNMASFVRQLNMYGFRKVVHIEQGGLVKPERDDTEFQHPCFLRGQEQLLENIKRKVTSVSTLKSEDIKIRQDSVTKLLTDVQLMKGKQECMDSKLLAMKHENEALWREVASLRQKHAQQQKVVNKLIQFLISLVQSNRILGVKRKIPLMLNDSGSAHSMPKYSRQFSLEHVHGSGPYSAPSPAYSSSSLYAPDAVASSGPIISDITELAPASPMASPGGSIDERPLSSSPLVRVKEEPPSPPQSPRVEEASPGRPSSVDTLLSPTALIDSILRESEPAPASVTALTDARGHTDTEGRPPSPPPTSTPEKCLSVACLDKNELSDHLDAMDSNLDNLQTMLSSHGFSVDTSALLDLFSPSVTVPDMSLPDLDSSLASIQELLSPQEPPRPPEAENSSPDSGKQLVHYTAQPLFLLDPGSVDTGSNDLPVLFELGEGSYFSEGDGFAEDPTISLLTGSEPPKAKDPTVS
The next test has as its target T8, SPIC (Homo sapiens, UniProt Q8N5J4 1-248).
T8 sequence: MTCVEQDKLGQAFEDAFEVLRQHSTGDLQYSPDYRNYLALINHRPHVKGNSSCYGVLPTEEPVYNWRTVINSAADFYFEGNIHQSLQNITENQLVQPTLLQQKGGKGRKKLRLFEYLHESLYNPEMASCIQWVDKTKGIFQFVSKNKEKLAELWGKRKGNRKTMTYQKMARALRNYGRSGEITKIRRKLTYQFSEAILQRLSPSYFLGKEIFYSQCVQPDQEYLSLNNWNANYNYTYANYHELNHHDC
To be noted: protein: recombinant; tags: N-terminal GST; dsDNA, one strand shown. An outline of the steps: as §1

The target in the next test is ELF4 (Homo sapiens, UniProt Q99607 1-663). To be noted: protein: recombinant; tags: N-terminal GST; dsDNA, one strand shown. An outline of the steps: as §1
Chain of ELF4 (Q99607 whole entry): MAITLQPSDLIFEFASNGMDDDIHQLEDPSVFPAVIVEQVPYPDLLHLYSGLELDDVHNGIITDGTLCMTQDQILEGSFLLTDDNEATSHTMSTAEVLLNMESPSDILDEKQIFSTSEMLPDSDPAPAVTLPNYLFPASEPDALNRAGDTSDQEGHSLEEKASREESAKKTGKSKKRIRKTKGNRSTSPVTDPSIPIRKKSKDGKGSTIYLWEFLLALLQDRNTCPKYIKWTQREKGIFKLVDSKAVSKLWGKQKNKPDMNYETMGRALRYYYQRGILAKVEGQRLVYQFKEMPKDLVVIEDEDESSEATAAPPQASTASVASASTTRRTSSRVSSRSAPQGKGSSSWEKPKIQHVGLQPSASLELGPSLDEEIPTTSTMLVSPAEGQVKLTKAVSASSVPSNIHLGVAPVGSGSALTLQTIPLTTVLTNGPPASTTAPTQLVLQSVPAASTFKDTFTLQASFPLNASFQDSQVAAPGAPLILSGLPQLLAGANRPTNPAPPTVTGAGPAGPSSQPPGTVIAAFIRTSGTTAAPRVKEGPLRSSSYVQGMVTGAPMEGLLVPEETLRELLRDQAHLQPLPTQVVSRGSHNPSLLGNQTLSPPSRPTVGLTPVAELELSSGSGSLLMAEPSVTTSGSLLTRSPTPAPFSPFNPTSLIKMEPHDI
The target in another test is T9, ELK4 (Homo sapiens, UniProt P28324-2 1-405).
T9 sequence: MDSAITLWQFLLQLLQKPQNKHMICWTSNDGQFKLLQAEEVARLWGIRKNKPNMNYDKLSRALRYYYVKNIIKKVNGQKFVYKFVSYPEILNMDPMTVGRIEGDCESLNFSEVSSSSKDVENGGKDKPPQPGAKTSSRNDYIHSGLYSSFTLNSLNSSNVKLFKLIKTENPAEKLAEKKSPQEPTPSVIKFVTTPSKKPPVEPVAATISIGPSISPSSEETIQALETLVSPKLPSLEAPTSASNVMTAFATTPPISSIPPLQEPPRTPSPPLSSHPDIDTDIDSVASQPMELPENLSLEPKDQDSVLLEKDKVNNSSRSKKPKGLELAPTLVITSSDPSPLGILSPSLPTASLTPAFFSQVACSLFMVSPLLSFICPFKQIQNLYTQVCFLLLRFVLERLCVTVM
To be noted: protein: recombinant; tags: N-terminal GST; dsDNA, one strand shown. An outline of the steps:
as §1

The target of the next test is T10, ETV2 (Homo sapiens, UniProt O00321 1-342).
T10 sequence: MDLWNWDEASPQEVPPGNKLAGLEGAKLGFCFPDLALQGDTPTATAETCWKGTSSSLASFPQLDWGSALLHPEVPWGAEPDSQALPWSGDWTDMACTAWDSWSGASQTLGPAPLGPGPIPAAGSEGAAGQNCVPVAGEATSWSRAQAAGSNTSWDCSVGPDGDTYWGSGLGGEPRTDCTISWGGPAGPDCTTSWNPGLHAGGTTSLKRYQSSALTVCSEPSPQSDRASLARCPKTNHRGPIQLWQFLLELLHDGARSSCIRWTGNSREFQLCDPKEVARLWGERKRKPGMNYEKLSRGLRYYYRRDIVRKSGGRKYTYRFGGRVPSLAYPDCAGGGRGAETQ
To be noted: protein: recombinant; tags: N-terminal GST; dsDNA, one strand shown. The method in brief:
as §1

A further test has as its target T11, ELF3 (Homo sapiens, UniProt P78545 1-371).
T11 sequence: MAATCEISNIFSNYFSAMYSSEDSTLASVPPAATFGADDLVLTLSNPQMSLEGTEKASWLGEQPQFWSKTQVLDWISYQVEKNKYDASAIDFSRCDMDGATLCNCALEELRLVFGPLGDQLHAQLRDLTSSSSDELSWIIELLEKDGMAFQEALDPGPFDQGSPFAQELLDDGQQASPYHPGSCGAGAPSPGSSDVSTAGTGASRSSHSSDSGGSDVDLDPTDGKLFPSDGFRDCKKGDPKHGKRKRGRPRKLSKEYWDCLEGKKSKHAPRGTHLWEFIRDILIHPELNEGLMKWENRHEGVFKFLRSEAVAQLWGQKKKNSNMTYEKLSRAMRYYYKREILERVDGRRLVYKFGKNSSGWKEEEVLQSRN
To be noted: protein: recombinant; tags: N-terminal GST; dsDNA, one strand shown. The method in brief: as §1

The target in another test is CRX (Homo sapiens, UniProt O43186 1-299). To be noted: protein: recombinant; tags: N-terminal GST; dsDNA, one strand shown. The method in brief: as §1
Chain of CRX (O43186 whole entry): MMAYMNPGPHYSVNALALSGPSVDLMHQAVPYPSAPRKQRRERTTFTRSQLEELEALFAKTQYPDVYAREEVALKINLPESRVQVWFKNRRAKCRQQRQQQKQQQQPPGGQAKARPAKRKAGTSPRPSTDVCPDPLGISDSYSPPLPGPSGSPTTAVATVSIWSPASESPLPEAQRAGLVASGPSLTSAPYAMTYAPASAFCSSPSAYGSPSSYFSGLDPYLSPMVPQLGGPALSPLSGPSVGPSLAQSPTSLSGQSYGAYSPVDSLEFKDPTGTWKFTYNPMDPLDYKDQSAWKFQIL
In the next test the target is ETV1 (Homo sapiens, UniProt P50549 1-477). To be noted: protein: recombinant; tags: N-terminal GST; dsDNA, one strand shown. An outline of the steps: as §1
Chain of ETV1 (P50549 whole entry): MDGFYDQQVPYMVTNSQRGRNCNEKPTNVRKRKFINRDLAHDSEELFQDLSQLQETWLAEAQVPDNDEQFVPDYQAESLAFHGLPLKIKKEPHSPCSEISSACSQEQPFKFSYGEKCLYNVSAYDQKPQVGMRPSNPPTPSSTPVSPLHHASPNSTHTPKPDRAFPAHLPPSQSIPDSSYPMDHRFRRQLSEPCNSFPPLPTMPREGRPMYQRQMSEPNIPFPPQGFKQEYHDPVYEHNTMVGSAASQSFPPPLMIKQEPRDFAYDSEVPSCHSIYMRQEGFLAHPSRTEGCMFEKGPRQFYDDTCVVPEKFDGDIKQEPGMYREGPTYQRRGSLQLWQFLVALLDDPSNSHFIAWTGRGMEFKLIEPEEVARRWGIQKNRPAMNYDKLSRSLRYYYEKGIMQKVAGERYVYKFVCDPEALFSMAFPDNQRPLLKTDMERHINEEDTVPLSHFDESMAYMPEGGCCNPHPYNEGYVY

Chain of ELF1 (P32519 whole entry): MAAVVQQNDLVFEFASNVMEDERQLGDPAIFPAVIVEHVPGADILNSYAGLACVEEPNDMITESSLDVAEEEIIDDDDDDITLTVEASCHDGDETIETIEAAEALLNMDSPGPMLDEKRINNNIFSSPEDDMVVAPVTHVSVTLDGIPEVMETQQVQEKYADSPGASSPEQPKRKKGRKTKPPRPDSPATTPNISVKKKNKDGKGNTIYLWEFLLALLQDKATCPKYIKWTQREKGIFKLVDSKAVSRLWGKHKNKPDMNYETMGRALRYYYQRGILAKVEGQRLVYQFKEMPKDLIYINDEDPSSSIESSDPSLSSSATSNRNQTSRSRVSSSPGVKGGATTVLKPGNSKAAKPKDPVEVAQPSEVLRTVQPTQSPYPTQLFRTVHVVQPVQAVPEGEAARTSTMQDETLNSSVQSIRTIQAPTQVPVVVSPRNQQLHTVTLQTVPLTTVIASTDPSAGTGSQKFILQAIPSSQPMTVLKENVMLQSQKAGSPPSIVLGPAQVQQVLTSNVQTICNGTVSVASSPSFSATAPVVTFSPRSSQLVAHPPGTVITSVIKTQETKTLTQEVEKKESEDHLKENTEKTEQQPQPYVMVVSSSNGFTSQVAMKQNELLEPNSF
Chain of ETV5 (P41161 whole entry): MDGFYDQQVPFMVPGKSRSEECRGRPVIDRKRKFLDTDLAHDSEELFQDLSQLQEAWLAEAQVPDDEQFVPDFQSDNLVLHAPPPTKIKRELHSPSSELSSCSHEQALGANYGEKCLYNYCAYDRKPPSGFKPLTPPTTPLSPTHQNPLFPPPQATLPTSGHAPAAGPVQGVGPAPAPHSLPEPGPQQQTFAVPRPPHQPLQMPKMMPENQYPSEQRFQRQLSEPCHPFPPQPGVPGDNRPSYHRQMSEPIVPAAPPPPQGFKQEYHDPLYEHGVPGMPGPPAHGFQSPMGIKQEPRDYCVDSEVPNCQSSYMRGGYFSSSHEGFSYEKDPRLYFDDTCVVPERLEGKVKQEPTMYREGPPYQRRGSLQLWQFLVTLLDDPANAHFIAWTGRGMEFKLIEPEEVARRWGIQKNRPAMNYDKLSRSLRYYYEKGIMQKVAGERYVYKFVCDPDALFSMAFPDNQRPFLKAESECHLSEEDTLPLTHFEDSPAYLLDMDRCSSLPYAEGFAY
Chain of SPIB (Q01892 whole entry): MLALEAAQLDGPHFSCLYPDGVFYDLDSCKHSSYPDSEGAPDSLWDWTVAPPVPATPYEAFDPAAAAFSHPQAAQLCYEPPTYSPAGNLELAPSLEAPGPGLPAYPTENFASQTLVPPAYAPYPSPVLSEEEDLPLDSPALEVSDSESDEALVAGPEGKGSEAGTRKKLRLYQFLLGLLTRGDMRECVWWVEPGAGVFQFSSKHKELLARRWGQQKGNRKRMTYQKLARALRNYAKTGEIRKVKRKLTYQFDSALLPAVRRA

With GAATTC, the binding signal with FLI1 was 1.41 fold enrichment (6-mer frequency, TF over GST control); with ELK1, 1.29 fold enrichment (6-mer frequency, TF over GST control); in the test with GABPA, 1.31 fold enrichment (6-mer frequency, TF over GST control); with ERG, 1.36 fold enrichment (6-mer frequency, TF over GST control); in the test with ELF1 it was 1.31 fold enrichment (6-mer frequency, TF over GST control); with EHF it was 1.43 fold enrichment (6-mer frequency, TF over GST control). Also, the binding signal in the test with SPI1 is 1.43 fold enrichment (6-mer frequency, TF over GST control); with SPIB it was 1.38 fold enrichment (6-mer frequency, TF over GST control); with ELK3, 1.38 fold enrichment (6-mer frequency, TF over GST control); with FEV, 1.39 fold enrichment (6-mer frequency, TF over GST control); in the test with ETV5, 1.42 fold enrichment (6-mer frequency, TF over GST control); in the test with HSF1, 1.59 fold enrichment (6-mer frequency, TF over GST control). For the same sequence, the binding signal in the test with SPIC was 1.51 fold enrichment (6-mer frequency, TF over GST control); with ELF4 it was 1.36 fold enrichment (6-mer frequency, TF over GST control); in the test with ELK4, 1.27 fold enrichment (6-mer frequency, TF over GST control); with ETV2 it was 1.39 fold enrichment (6-mer frequency, TF over GST control); in the test with ELF3 it was 1.13 fold enrichment (6-mer frequency, TF over GST control); in the test with CRX it was 1.14 fold enrichment (6-mer frequency, TF over GST control). For the same sequence, in the test with ETV1, the binding signal is 1.34 fold enrichment (6-mer frequency, TF over GST control).

The record behind these values is paper PMC7862700, “An all-to-all approach to the identification of sequence-specific readers for epigenetic DNA modifications on cytosine”.
